In the library only some 1.2% were active in any assay of this set; here they are far more common.
RGS16-Gao – modulators of RGS16 binding to Galphao, primary screen, biochemical, human proteins, multiplexed bead flow cytometry | Regulator of G-protein signaling 16 (Homo sapiens) + Guanine nucleotide-binding protein … | bead-based flow cytometry RGS16-Galphao binding, fluorescence; actives lie on both sides | binding response (% of control), % at 10 µM | 0.38% of 220,000 active | AID 1441, 2008; call rule not given here;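 further: Galphao activated by GDP with aluminum fluoride before binding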
Target sequence (O15492 whole entry, looked up): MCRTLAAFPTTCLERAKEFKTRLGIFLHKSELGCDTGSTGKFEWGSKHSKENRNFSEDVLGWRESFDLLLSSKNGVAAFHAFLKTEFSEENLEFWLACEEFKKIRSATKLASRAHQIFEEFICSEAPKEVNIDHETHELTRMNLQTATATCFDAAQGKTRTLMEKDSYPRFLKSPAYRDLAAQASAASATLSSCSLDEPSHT
Target sequence (P09471 whole entry, looked up): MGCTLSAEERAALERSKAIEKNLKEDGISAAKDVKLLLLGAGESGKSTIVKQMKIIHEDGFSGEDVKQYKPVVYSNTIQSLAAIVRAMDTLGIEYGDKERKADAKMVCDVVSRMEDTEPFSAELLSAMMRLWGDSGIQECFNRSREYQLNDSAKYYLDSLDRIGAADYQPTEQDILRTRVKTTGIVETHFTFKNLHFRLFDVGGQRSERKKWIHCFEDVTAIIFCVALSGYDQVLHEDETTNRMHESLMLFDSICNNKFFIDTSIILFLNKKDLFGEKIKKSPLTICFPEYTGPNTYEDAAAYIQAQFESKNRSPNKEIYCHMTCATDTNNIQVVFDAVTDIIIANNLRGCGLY
RGS4-Gao reg – modulators of RGS4 binding to Galphao, primary screen, biochemical, multiplexed bead flow cytometry; actives lie on both sides; binding response (% of control), % at 10 µM; 0.33% of 220,000 active; Guanine nucleotide-binding protein G(o) subunit alpha (Homo sapiens), P09471; in the data active means binding response below about 49% or above about 150%; inactive means in between;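 further: fluorescent Galphao activated with aluminum fluoride binding bead-coupled RGS4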
Target sequence (P09471 whole entry, looked up): as above
RGS8-Gao reg – RGS8-Galphao binding modulators, primary screen, biochemical, multiplexed bead flow cytometry | 0.34% of 220,000 active | Guanine nucleotide-binding protein G(o) subunit alpha (Homo sapiens), P09471 | response (percent of control binding), % at 10 µM | actives lie on both sides; in the data active means response below about 60% or above about 140%; inactive means in between;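 further: Galphao activated as the GDP aluminium fluoride complex binding bead-coupled RGS8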
GSH bead fluor – compound fluorescence on glutathione beads, profiling panel, artefact control, biophysical, 488/530 nm, flow cytometry; GSH beads flow cytometry, compound fluorescence 488/530 nm; active compounds read high; fluorescence (KMESF) at 10 µM; 0.25% of 190,000 active; AID 1776, 2009; in the data active means fluorescence above about 89;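 further: glutathione beads carrying GST-tagged Bcl family fusion proteins plus one bare bead set; values are compound well signal with DMSO vehicle wells as background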
Avidin fluor – green autofluorescence of compounds with avidin beads – biophysical, 488/530 nm, flow cytometry, artefact control, profiling panel; compound fluorescence 488/530 nm; active compounds read high; fluorescence (KMESF) at 10 µM; 0.38% of 220,000 active; in the data active means fluorescence above about 47
RGS7-Gao reg – RGS7-Galphao binding modulators, primary screen, biochemical, multiplexed bead flow cytometry; Guanine nucleotide-binding protein G(o) subunit alpha (Homo sapiens), P09471; actives lie on both sides; binding response (% of control), % at 10 µM; 0.35% of 220,000 active; AID 1439, 2008; in the data active means binding response below about 49% or above about 150%; inconclusive means no clear call, values can overlap the other calls; inactive means in between;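 further: fluorescent Galphao held in activated GDP-AlF4 state binding bead-coupled RGS7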
* hit, by the source's call; ? = inconclusive; . = no result given.

SMILES | RGS16-Gao | RGS4-Gao reg | RGS8-Gao reg | GSH bead fluor | Avidin fluor | RGS7-Gao reg
O=C(NC(=S)Nc1ccc(N2CCOCC2)cc1)c1ccc2c(c1)OCCO2 | 98 | 97 | 99 | 7 | 2 | 98
Cc1ccc(NS(=O)(=O)c2ccc(C(=O)N3CCCN(C)CC3)cc2)cc1 | 102 | 99 | 97 | 12 | 21 | 99
COc1cc(S(=O)(=O)N(Cc2ccccc2)CC2CCCO2)ccc1-n1cnnn1 (stereo unspecified) | 48 | 95 | 86 | 27 | 5 | 102
C=CCSc1nc(C)c(CC(=O)OCC(C)C)c(=O)[nH]1 | 106 | 102 | 101 | 18 | 48* | 108
CC(C)[C@H](NC(=O)c1ccccc1)C(=O)OCC(=O)NCCC1=CCCCC1 | 140 | 113 | 111 | 8 | 54* | 129
O=C(c1cccnc1)N1CCC(Oc2ccc(C(=O)N3CCCCO3)cc2)CC1 | 111 | 101 | 103 | 15 | 10 | 101
Cc1nn(Cc2cccc(C(=O)NCC(C)C)c2)c(C)c1Br | 96 | 116 | 102 | 148* | 6 | 112
CC(OCC(O)CN(C)Cc1nc2ccccc2c(=O)[nH]1)c1ccc(Cl)cc1 (stereo unspecified) | 163 | 107 | 116 | 11 | 7 | 104
O=C(Nc1ccccc1)c1ccccc1OCc1cccc([N+](=O)[O-])c1 | 106 | 100 | 101 | 9 | 12 | 101
Cc1ccc(S(=O)(=O)NCC(=O)OCC(=O)NC(=O)NC2CCCC2)cc1 | 94 | 96 | 100 | 10 | 8 | ?
CCC(=O)N1CCc2cc(S(=O)(=O)NC(Cc3ccccc3)C(=O)NC3CCCCC3)ccc21 (stereo unspecified) | 105 | 104 | 107 | 22 | 13 | 104
COc1ccc(N2CCN(C(=O)c3c(C)nn(-c4ccccc4)c3C)CC2)cc1 | 46 | 96 | 82 | 11 | 8 | 95
CCCS(=O)(=O)NCCc1cc2ccc(C)cc2[nH]c1=O | 98 | 96 | 99 | 88* | 5 | 102
O=C(Nc1nc(-c2ccccc2)cs1)c1cccc([N+](=O)[O-])c1 | 1.7* | 21* | 12* | 19 | -2 | 13*
COc1ccc(-c2cc3ccccc3oc2=O)cc1NC(=O)c1ccc(Br)o1 | 149 | 148 | 106 | 30 | 47* | 123
CC1(C)CC(=O)C(=C2SCCCS2)C(=O)C1 | 97 | 98 | 100 | 156* | 14 | 95
Cc1c(C(=O)OC2CCCCC2)[nH]c2c1C(=O)CC(C)(C)C2 | 103 | 100 | 101 | 13 | 48* | 102
O=C(NN1CCOCC1)c1ccc(Cl)s1 | 111 | 101 | 106 | 10 | 11 | 101
CCOc1ccc2nc(SCC(=O)c3ccccc3)sc2c1 | 97 | 99 | 100 | 263* | 9 | 102
CS(=O)(=O)N1CCN(c2cnn(-c3ccccc3)c(=O)c2Cl)CC1 | 109 | 106 | 99 | 62 | 90* | 142
CC1(C)CC(=O)C(C=NCC2CCN(C(=O)Nc3ccc(Cl)c(Cl)c3)CC2)=C(O)C1 | 103 | 98 | 99 | 28 | 12 | 100
CCCNC(=O)Cn1cnc([N+](=O)[O-])n1 | 112 | 105 | 107 | 10 | 14 | 101
CCc1c(C(=O)NNC(=S)NCCc2ccccc2)csc1C | 94 | 92 | 96 | 148* | 3 | 97
CCOc1ccc(OCCCCn2ccnc2)cc1 | 104 | 100 | 103 | 13 | 5 | 97
O=c1c(-c2ccccc2)c1-c1ccccc1 | 99 | 100 | 98 | 70 | 7 | 103
SMILES | RGS16-Gao | RGS4-Gao reg | RGS8-Gao reg | GSH bead fluor | Avidin fluor | RGS7-Gao reg
O=C1C2CCCN2C(c2cccc(Br)c2)N1c1ccc(F)cc1 (stereo unspecified) | 104 | 101 | 101 | 16 | 48* | 113
Cc1oc(CC(C)C)c(CN)c1C(=O)O | 105 | 100 | 100 | 18 | 34 | 98
CN(CCN1CCc2ccccc2C1)Cc1nc(Cc2ccccc2F)no1 | 20* | 28* | 27* | 13 | 2 | 17*
CCN(CC)c1ccc(/C=C(\C#N)C(=O)c2ccc(Br)cc2)cc1 | 126 | 122 | 103 | 151* | 23 | 115
CCOc1cc(Br)ccc1S(=O)(=O)NCc1ccccc1 | 101 | 99 | 102 | 75 | 12 | 96
Cc1ccc(C)c(/C(O)=C2\C(=O)C(=O)N(Cc3cccnc3)C2c2cccnc2)c1 (stereo unspecified) | 97 | 95 | 97 | 18 | 49* | 105
CC(=O)N1CCC(N(C(=O)Nc2ccc(C)c(C)c2)C2CCCC2)CC1 | 106 | 103 | 101 | 18 | 47* | 105
COCCN(C(=O)Nc1ccc(OC)cc1OC)C1CCN(C(C)C)CC1 | 103 | 105 | 104 | 35 | 51* | 133
Cc1cc(N2CCC(C)CC2)nc(-c2ccccc2O)n1 | 99 | 102 | 99 | . | 7 | ?
CC(Oc1ccccc1)C(=O)OCC(=O)NC(=O)NCc1ccco1 (stereo unspecified) | 122 | 106 | 105 | 267* | 6 | 102
Cc1ccc(CS(=O)(=O)c2ccc(C(=O)N3CCN(c4ccccn4)CC3)cc2[N+](=O)[O-])cc1 | 36 | 100 | 89 | 20 | 60* | 100
O=C(c1c[nH]c2ccc(S(=O)(=O)N3CCC4(CC3)OCCO4)cc2c1=O)N1CCOCC1 | 99 | 100 | 101 | 12 | 51* | 103
CN(C)C(=O)NC(NC(=S)Nc1ccccc1)C(Cl)(Cl)Cl (stereo unspecified) | 97 | 95 | 91 | 12 | 8 | 85
CC(=O)N1c2ccccc2NC2=C(C(=O)CCC2)C1c1cccnc1 (stereo unspecified) | 105 | 97 | 96 | 19 | 49* | 105
CCOC(=O)C1CCCN(C(=O)C(C)Oc2ccc(Cl)cc2Cl)C1 (stereo unspecified) | 105 | 101 | 102 | 38 | 7 | 102
C/C(=N\Nc1nc2ccccc2[nH]1)c1ccc(N2CCOCC2)cc1 | 107 | 103 | 106 | 9 | 30 | 107
O=C(Nc1ccccc1)N(CCCN1CCOCC1)Cc1cc2cc3c(cc2[nH]c1=O)OCCO3 | 101 | 103 | 101 | 22 | 34 | 99
O=C(COC(=O)CCNS(=O)(=O)c1cccc(C(F)(F)F)c1)NC(=O)NC1CCCCC1 | 89 | 100 | 96 | 12 | 11 | 100
Cn1c(=S)n(C)c2ccccc21 | 103 | 105 | 96 | 17 | 84* | 116
CCc1ccc(-c2nc(NC(=S)NC(=O)c3cccs3)sc2C)cc1 | 98 | 99 | 98 | 24 | 57* | 114
Cc1ccccc1-n1cnnc1SCC(=O)N1CCN(c2ccccc2)CC1 | 102 | 104 | 101 | 15 | 50* | 107
C=CCn1c(SCC(=O)NC(=O)NCc2ccco2)nc2sc(CC)cc2c1=O | 100 | 89 | 101 | 267* | 5 | 90
COC(=O)c1cccc(NC(=O)NC23CC4CC(CC(C4)C2)C3)c1 | 102 | 100 | 102 | 243* | 8 | 102
